This passage reports growth inhibition results from PubChem BioAssay (NCI).

Compounds without any hit were thinned out: in the full panel of roughly 79,000, 15% have a hit. A number with no mark means an inactive call. Activity calls are given as the source filed them. Rule as the data show it: active = growth inhibition above about 70%; inactive = the rest.

One assay is described as follows: NCI Yeast Anticancer Drug Screen. Data for the rad50 strain (AID 155).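 Also: 0% = growth of vehicle-only cultures of the same strain.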 As to conditions: S. cerevisiae rad50 strain growth inhibition; at 50.0 µM; stronger effect = higher value. The gist of the method: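 DNA repair mutant yeast, compound exposure, growth read-out; inhibition is taken relative to vehicle.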
As for `N#Cc1c2c(c(-c3cccs3)n(C3OC(CO)C(O)C(O)C3O)c1=S)CCc1ccccc1-2` (stereo not given), the growth inhibition is 10.7%.
In the case of `CCOC(=O)CCc1c(C)c2c(O)cc(O)cc2oc1=O`, the growth inhibition is 3.25%.
As for `CCOC(=O)C(CCC#N)(CCC#N)C(C)=O`, the growth inhibition was -8.5%.
Still for that read-out and setting: in the case of `O=c1nc2sc3ccccc3c(=O)n2[nH]1` it was -39.6%; in that of `CC(C)OCCCN(Cn1c(=S)sc2ccccc21)Cn1c(=S)sc2ccccc21`, 66.8%; in that of `COC(=O)CCC(CCC(=O)O)([N+](=O)[O-])[N+](=O)[O-]`, 2.05%.
On the same count and under the same terms, as for `CCN1CCCN(CC)C1=O`, the figure is 6.1%.
On the same count and under the same terms, in the case of `COc1ccc(NC2=CC(=O)C(=O)c3ccccc32)nn1` it was -4%.
With `COc1cccc(C(=O)NNC(=O)c2ccc3ccccc3c2)c1`, the growth inhibition was 13.2%.
Still for that read-out and setting: as for `Cc1cccc(Cl)c1NC(=O)c1cccc([N+](=O)[O-])c1`, the figure is 0.15%.
Still for that read-out and setting: in the case of `COC(=O)C1=C(C(=O)OC)C(=Nc2ccccc2)c2ccccc2C1=O` it was 46.8%.
On the same count and under the same terms, in the case of `Cc1nc2ccccc2nc1N1CCCC1` it was -6.2%; in that of `COc1ccc(N=C2C(=Nc3ccc(OC)cc3)N(c3ccc(OC)cc3)C(=S)N2C)cc1`, 19%; in that of `CCSc1ccc(C)cc1`, 28.6%.
As to `COc1ccc(/C(Br)=C2\OC(=O)c3ccccc32)cc1`, the growth inhibition was -7.95%.
On to `NC(N)=NC1NCC(=O)S1` (stereo not given), for which the growth inhibition was 0.2%.
Consider `COc1ccc(N)c(C(O)CCNC(C)=O)c1` (stereo not given), for which the growth inhibition was -20.1%.
Regarding `CCCCNc1nc(SC)nc2nc[nH]c12`, the growth inhibition is -9.35%.
The same measure, in the same setting: as for `Nc1ncnc(N)c1NC(=O)c1ccc(CCc2ccccc2)c(Cl)c1`, the figure is -3.9%; as for `CCCCCCCN1C=CCC(S(=O)(=O)N2CCOCC2)=C1`, -15.7%; as for `CSc1c(S(C)=O)[nH]c2cc(Br)cc(Br)c12` (stereo not given), 84.2% (active).
The same measure, in the same setting: in the case of `C/C=C/C=N/SC(c1ccccc1)(c1ccccc1)c1ccccc1` it was 9.35%; in that of `COc1cc(/C=C/C(=O)c2sc(NNC(C)=O)nc2C)ccc1O`, 15.6%; in that of `CC[n+]1ccc(/C=C\c2c(Cl)cccc2Cl)cc1`, -1.45%.
As for `C=CCOC(=O)C1CC=CCC1C(=O)OCC=C` (stereo not given), the growth inhibition is -17.6%.
Still for that read-out and setting: as for `N#C/C(=C/O)c1ccccc1`, the figure is 1.65%.
For `COC(=O)CCSCC(N)C(=O)O` (stereo not given), the growth inhibition was 1.3%.
Regarding `CCOCCOc1nc(C)cc(C)c1C#N`, the growth inhibition was -30.9%.
On the same count and under the same terms, in the case of `CC(OS(C)(=O)=O)C(C)OS(C)(=O)=O` (stereo not given) it was 2.4%; in that of `COc1ccccc1NS(=O)(=O)c1ccc2ncn(NS(=O)(=O)c3ccc(Cl)cc3)c(=O)c2c1`, 27.5%.
In the case of `ClC1CC2CC1C1CCCC21` (stereo not given), the growth inhibition was -2.4%.
For `CN1CCN(C(=O)/C(=C/c2ccccc2)NC(=O)c2ccccc2)CC1`, the growth inhibition is -6.8%.
Take `CCCCCCC(CC)C(N)=O` (stereo not given): the growth inhibition is 9.1%.
Regarding `O=C1CN(c2ccc(Cl)cc2)C(=O)CN1CCN1CC(=O)N(c2ccc(Cl)cc2)CC1=O`, the growth inhibition is -43.5%.
As for `COC(=O)C1=C(C(=O)OC)C(C)(C)N=N1`, the growth inhibition is 14.2%.
Turning to `O=S1(=O)CCCC1C(O)c1ccccc1` (stereo not given), the growth inhibition is 13.8%.
Same read-out and setting: in the case of `COc1cc(CNC(=O)CCCCCCCCCCSSCCCCCCCCCCC(=O)NCc2ccc(O)c(OC)c2)ccc1O` it was -20.4%.
As for `Cc1ccccc1C(=O)c1ccccc1Cc1cccc2ccccc12`, the growth inhibition was -2.4%.
Regarding `CCCCCCCCCC(=O)OCC1OC(n2cc(F)c(=O)[nH]c2=O)C(NC(=O)OCc2ccccc2)C(OC(=O)CCCCCCCCC)C1O` (stereo not given), the growth inhibition is -5.9%.
For the compound `CN(C)CCCN=c1c2ccccc2n(C)c2[nH]c(=O)n(C)c(=O)c12`, the growth inhibition is -32.1%.

A short description of a further assay: NCI Yeast Anticancer Drug Screen. Data for the mec2-1 strain (AID 157). As to conditions: S. cerevisiae mec2-1 strain, at 50.0 µM, stronger effect = higher value. A digest of the protocol: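 Using mec2-1 yeast: add compound, measure growth, express inhibition versus vehicle-treated cultures.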
`N#Cc1c2c(c(-c3cccs3)n(C3OC(CO)C(O)C(O)C3O)c1=S)CCc1ccccc1-2` (stereo not given): the growth inhibition was -9.55%.
As to `CCOC(=O)CCc1c(C)c2c(O)cc(O)cc2oc1=O`, the growth inhibition was -3.5%.
In the case of `CCOC(=O)C(CCC#N)(CCC#N)C(C)=O`, the growth inhibition was -1.65%.
`O=c1nc2sc3ccccc3c(=O)n2[nH]1`: the growth inhibition was -42%.
The same measure, in the same setting: as for `CC(C)OCCCN(Cn1c(=S)sc2ccccc21)Cn1c(=S)sc2ccccc21`, the figure is 54.6%.
Same read-out and setting: in the case of `COC(=O)CCC(CCC(=O)O)([N+](=O)[O-])[N+](=O)[O-]` it was -5.65%.
On the same count and under the same terms, as for `CCN1CCCN(CC)C1=O`, the figure is 4.15%; as for `COc1ccc(NC2=CC(=O)C(=O)c3ccccc32)nn1`, 4.8%; as for `COc1cccc(C(=O)NNC(=O)c2ccc3ccccc3c2)c1`, 4.55%.
Consider `Cc1cccc(Cl)c1NC(=O)c1cccc([N+](=O)[O-])c1`, for which the growth inhibition was 40.6%.
Still for that read-out and setting: as for `COC(=O)C1=C(C(=O)OC)C(=Nc2ccccc2)c2ccccc2C1=O`, the figure is 35.3%; as for `Cc1nc2ccccc2nc1N1CCCC1`, -29.1%.
On the same count and under the same terms, in the case of `COc1ccc(N=C2C(=Nc3ccc(OC)cc3)N(c3ccc(OC)cc3)C(=S)N2C)cc1` it was -7.1%; in that of `CCSc1ccc(C)cc1`, -3.15%.
On the same count and under the same terms, in the case of `COc1ccc(/C(Br)=C2\OC(=O)c3ccccc32)cc1` it was -19.9%; in that of `NC(N)=NC1NCC(=O)S1` (stereo not given), -5.65%.
With `COc1ccc(N)c(C(O)CCNC(C)=O)c1` (stereo not given), the growth inhibition is -23.2%.
Same read-out and setting: as for `CCCCNc1nc(SC)nc2nc[nH]c12`, the figure is -9.65%; as for `Nc1ncnc(N)c1NC(=O)c1ccc(CCc2ccccc2)c(Cl)c1`, 37.1%; as for `CCCCCCCN1C=CCC(S(=O)(=O)N2CCOCC2)=C1`, -7.75%.
As to `CSc1c(S(C)=O)[nH]c2cc(Br)cc(Br)c12` (stereo not given), the growth inhibition is 89.3% (active).
In the case of `C/C=C/C=N/SC(c1ccccc1)(c1ccccc1)c1ccccc1`, the growth inhibition was -7%.
Take `COc1cc(/C=C/C(=O)c2sc(NNC(C)=O)nc2C)ccc1O`: the growth inhibition was 6.85%.
On the same count and under the same terms, as for `CC[n+]1ccc(/C=C\c2c(Cl)cccc2Cl)cc1`, the figure is -17.6%.
Same read-out and setting: in the case of `C=CCOC(=O)C1CC=CCC1C(=O)OCC=C` (stereo not given) it was -26.9%.
Same read-out and setting: in the case of `N#C/C(=C/O)c1ccccc1` it was 4.4%; in that of `COC(=O)CCSCC(N)C(=O)O` (stereo not given), -2.95%.
Turning to `CCOCCOc1nc(C)cc(C)c1C#N`, the growth inhibition is -41.5%.
Still for that read-out and setting: as for `CC(OS(C)(=O)=O)C(C)OS(C)(=O)=O` (stereo not given), the figure is -9.35%; as for `COc1ccccc1NS(=O)(=O)c1ccc2ncn(NS(=O)(=O)c3ccc(Cl)cc3)c(=O)c2c1`, 15.7%.
Turning to `ClC1CC2CC1C1CCCC21` (stereo not given), the growth inhibition is -3.75%.
Still for that read-out and setting: in the case of `CN1CCN(C(=O)/C(=C/c2ccccc2)NC(=O)c2ccccc2)CC1` it was 4%; in that of `CCCCCCC(CC)C(N)=O` (stereo not given), 7.8%; in that of `O=C1CN(c2ccc(Cl)cc2)C(=O)CN1CCN1CC(=O)N(c2ccc(Cl)cc2)CC1=O`, -10.3%.
As to `COC(=O)C1=C(C(=O)OC)C(C)(C)N=N1`, the growth inhibition is 6.65%.
Same read-out and setting: in the case of `O=S1(=O)CCCC1C(O)c1ccccc1` (stereo not given) it was -5.75%; in that of `COc1cc(CNC(=O)CCCCCCCCCCSSCCCCCCCCCCC(=O)NCc2ccc(O)c(OC)c2)ccc1O`, -32.8%.
As for `Cc1ccccc1C(=O)c1ccccc1Cc1cccc2ccccc12`, the growth inhibition was -10.3%.
Same read-out and setting: as for `CCCCCCCCCC(=O)OCC1OC(n2cc(F)c(=O)[nH]c2=O)C(NC(=O)OCc2ccccc2)C(OC(=O)CCCCCCCCC)C1O` (stereo not given), the figure is -10.2%; as for `CN(C)CCCN=c1c2ccccc2n(C)c2[nH]c(=O)n(C)c(=O)c12`, -0.75%.
